Laboratory results reported in PubChem BioAssay.
Where “and” joins values, the source holds several entries; their conditions need not be identical. Equal values may be shown once. Records with an inconclusive call do not appear. Calls of active or inactive are those of the source. Rule as the data show it, unless noted: active = inhibition above about 80%; inactive = the rest.

What was measured:
[1] = SU-DIPG-XXV glioma cell viability, MIPE5.0 library, qHTS (AID 1347068; cut-off not given, nearly all actives have IC50 up to about 30 µM)
[2] = LFS_MB_P medulloblastoma growth inhibition, cell-based, chromothripsis tumors, cisplatin or BGB combos (AID 1671449); conditions: LFS_MB_P medulloblastoma cells;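 also: cells exposed for 96 hours; 0% = vehicle DMSO and 100% = killing by high DMSO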
[3] = HDN33 neuroblastoma growth inhibition, cell-based, chromothripsis tumors, cisplatin or BGB combos (AID 1671450); conditions: HDN33 neuroblastoma cells, stronger effect = higher value;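 also: cells exposed to compound for four days; 0% = vehicle DMSO and 100% = cell killing by high DMSO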
[4] = ICB984 medulloblastoma cell growth inhibition, synergistic combos for chromothripsis tumors, cisplatin or BGB combos (AID 1671451; call rule not given here;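 also: cells exposed for 96 hours before readout; 0% = vehicle DMSO and 100% = killing by high DMSO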); conditions: ICB984 medulloblastoma cells, drug combinations, stronger effect = higher value
[5] = LFS_MB_1R medulloblastoma cell growth inhibition, synergistic combos for chromothripsis tumors, cisplatin or BGB combos (AID 1671452); conditions: LFS_MB_1R medulloblastoma cells, stronger effect = higher value;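 also: cells exposed for 96 hours before readout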
[6] = HTB85 osteosarcoma cell growth inhibition, synergistic combos for chromothripsis tumors, BGB or cisplatin IC20 combos (AID 1671453); conditions: HTB85 osteosarcoma cells, drug combinations, stronger effect = higher value;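 also: cells exposed for 96 hours before readout; 0% = vehicle DMSO and 100% = high DMSO killing control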
[7] = CRL2098 osteosarcoma cell growth inhibition, synergistic combos for chromothripsis tumors, BGB or cisplatin IC20 combos (AID 1671454); conditions: CRL2098 osteosarcoma cells, drug combinations, stronger effect = higher value;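 also: cells exposed for 96 h before readout; 0% = vehicle DMSO and 100% = killing by high DMSO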
[8] = HD-MB03 medulloblastoma cell growth inhibition, synergistic combos for chromothripsis tumors, BGB or cisplatin IC20 combos (AID 1671455; in the data active = inhibition above about 83%;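 also: 0% = vehicle DMSO and 100% = high DMSO as cytotoxic control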); conditions: HD-MB03 medulloblastoma cells, stronger effect = higher value
[9] = UWB1.289 ovarian carcinoma cell growth inhibition, synergistic combos for chromothripsis tumors, BGB or cisplatin combos (AID 1671456); conditions: UWB1.289 ovarian carcinoma cells, stronger effect = higher value;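 also: cells exposed to compound for four days; 0% = vehicle DMSO and 100% = killing by high DMSO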
[10] = LFS_MB_2R medulloblastoma cell growth inhibition, synergistic combos for chromothripsis tumors, cisplatin combos (AID 1671457); conditions: LFS_MB_2R medulloblastoma cells, stronger effect = higher value;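 also: cells exposed to compound for four days before readout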
[11] = MDA-MB-436 breast carcinoma cell growth inhibition, synergistic combos for chromothripsis tumors, BGB or cisplatin combos (AID 1671458; call rule not given here;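 also: cells exposed for 96 hours; 0% = vehicle DMSO and 100% = killing by high DMSO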); conditions: MDA-MB-436 breast carcinoma growth inhibition, drug combinations, stronger effect = higher value
[12] = UWB1.289_BRCA1 ovarian cancer growth, cell-based, BGB or cisplatin combinations (AID 1671459); conditions: UWB1.289 BRCA1 ovarian carcinoma, drug combinations, stronger effect = higher value
[13] = human astrocyte viability loss, single and combined drugs, cytotoxicity control for chromothriptic childhood tumor combination screen, cell-based, BGB or cisplatin IC20 combos (AID 1671460); conditions: Human astrocytes, drug combinations, stronger effect = higher value;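 also: cells exposed to compounds for 96 hours before viability readout; 0% = vehicle and 100% = killing control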
[14] = growth inhibition of BT084 medulloblastoma cells, cell-based, ICGC_MB145, cisplatin and BGB IC40 combos (AID 1671461); conditions: drug combinations, stronger effect = higher value;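 also: cells exposed to drugs for 96 hours; 0% = vehicle DMSO and 100% = high DMSO full killing control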
[15] = growth inhibition of RCMB18 medulloblastoma cells, cell-based, cisplatin and BGB IC40 combos (AID 1671462); conditions: stronger effect = higher value;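 also: cells exposed to compound for four days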
[16] = growth inhibition of CRL1545 osteosarcoma cells, cell-based, cisplatin and BGB IC20 combos (AID 1671464); conditions: stronger effect = higher value;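 also: cells exposed to compound for 96 hours before readout; 0% = vehicle DMSO and 100% = high DMSO killing control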
[17] = sensitizers of A549 cells to miR-34 induction, primary screen, imaging, A549 dox-inducible miR-34, nuclei and caspase counts (AID 1347080;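 active = compounds whose cell count with miR-34 switched on is under 0.7 times the count with it off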); conditions: A549 miR-34 inducible, Hoechst nuclei count, 48 h
[18] = measured here: combination with BGB IC40, at 0.05 µM
[19] = measured here: with BGB IC20 combination, at 0.5 µM
[20] = measured here: with cisplatin IC20 combination, at 0.5 µM
[21] = measured here: combination with cisplatin, at 0.5 µM
[22] = measured here: combination with cisplatin, at 5 µM

Question: With `NCCOc1cc(C(=O)Nc2cc(OCCN)c3ccccc3n2)nc(C(=O)Nc2cc(OCCN)c3ccccc3n2)c1` as the compound, how does the outcome [1] read?
Answer: inactive

Question: And the inhibition ([2]; at 0.5 µM, stronger effect = higher value)?
Answer: 2.22% (inactive)

Question: What about the inhibition ([2]; measured here: combination with BGB IC20, at 0.005 µM) of the same compound?
Answer: -38.8%

Question: And the inhibition ([2]; measured here: combination with BGB IC40, at 0.005 µM)?
Answer: 62.7%

Question: What about the inhibition [2, 18] of the same compound?
Answer: -24.9%

Question: And the inhibition ([2]; measured here: combination with cisplatin, at 0.5 µM, stronger effect = higher value)?
Answer: 12.8%

Question: And the inhibition ([2]; measured here: combination with cisplatin, at 5 µM, stronger effect = higher value)?
Answer: -64.9%

Question: And the inhibition ([3]; BGB combo, at 5 µM)?
Answer: -54.1%

Question: What about the inhibition ([3]; at 0.5 µM) of the same compound?
Answer: -9.7% (inactive)

Question: And the inhibition ([3]; cisplatin combo, at 5 µM)?
Answer: -17.5%

Question: And the inhibition [3, 19]?
Answer: -37.5%

Question: And the inhibition [3, 20]?
Answer: 8.64%

Question: And the inhibition ([3]; single agent, at 5 µM)?
Answer: -33.3%

Question: What about the inhibition ([4]; BGB IC20 combo, at 0.005 µM) of the same compound?
Answer: -1.03%

Question: And the inhibition ([4]; BGB IC40 combo, at 0.005 µM)?
Answer: -1.14%

Question: What about the inhibition ([4]; BGB IC40 combo, at 0.05 µM) of the same compound?
Answer: 41.5%

Question: What about the inhibition ([4]; at 0.5 µM) of the same compound?
Answer: -7.14% (inactive)

Question: And the inhibition ([4]; cisplatin combo, at 0.05 µM)?
Answer: 38.8%

Question: What about the inhibition ([4]; cisplatin combo, at 0.5 µM) of the same compound?
Answer: 5%

Question: And the inhibition ([4]; cisplatin combo, at 5 µM)?
Answer: -7.59%

Question: And the inhibition ([4]; measured here: 5 uM single agent, at 5 µM)?
Answer: -6.04%

Question: What about the inhibition ([5]; at 0.5 µM) of the same compound?
Answer: -45.4% (inactive)

Question: And the inhibition [5, 18]?
Answer: -42.8%

Question: What about the inhibition [5, 21] of the same compound?
Answer: -52.8%

Question: And the inhibition [5, 22]?
Answer: -9.07%

Question: What about the inhibition ([6]; at 0.5 µM) of the same compound?
Answer: -5.41% (inactive)

Question: And the inhibition ([6]; measured here: with BGB IC20, at 0.5 µM)?
Answer: 16.9%

Question: What about the inhibition ([6]; measured here: with BGB IC20, at 5 µM) of the same compound?
Answer: 14.7%

Question: What about the inhibition ([6]; measured here: with cisplatin IC20, at 0.5 µM) of the same compound?
Answer: -18.6%

Question: And the inhibition ([6]; measured here: with cisplatin IC20, at 5 µM)?
Answer: 11.6%

Question: And the inhibition ([6]; single agent, at 5 µM)?
Answer: -2.66%

Question: And the inhibition ([7]; at 0.5 µM)?
Answer: -35.9% (inactive)

Question: And the inhibition ([7]; measured here: combination with BGB at IC20, at 0.5 µM)?
Answer: -36.6%

Question: What about the inhibition ([7]; measured here: combination with cisplatin at IC20, at 0.5 µM) of the same compound?
Answer: -37.8%

Question: What about the inhibition ([8]; at 0.5 µM) of the same compound?
Answer: -13.1% (inactive)

Question: And the inhibition ([8]; measured here: combo with BGB at IC20, at 0.5 µM)?
Answer: -12.1%

Question: What about the inhibition ([8]; measured here: combo with cisplatin at IC20, at 0.5 µM) of the same compound?
Answer: -20.4%

Question: And the inhibition ([9]; at 0.5 µM)?
Answer: -1.71% (inactive)

Question: And the inhibition ([9]; measured here: inhibition with BGB combination, at 0.05 µM)?
Answer: -20.7%

Question: And the inhibition ([9]; measured here: inhibition with cisplatin combination, at 0.05 µM)?
Answer: -14.5%

Question: And the inhibition ([10]; at 0.5 µM)?
Answer: -18.8% (inactive)

Question: And the inhibition [10, 21]?
Answer: -2.5%

Question: What about the inhibition [10, 22] of the same compound?
Answer: -13.9%

Question: What about the inhibition ([11]; at 0.5 µM) of the same compound?
Answer: 0.88% (inactive)

Question: And the inhibition ([11]; measured here: BGB combination, at 0.5 µM)?
Answer: 5.33%

Question: And the inhibition ([11]; measured here: BGB combination, at 5 µM)?
Answer: 54.3%

Question: And the inhibition ([11]; measured here: cisplatin combination, at 0.5 µM)?
Answer: -17.7%

Question: And the inhibition ([11]; measured here: cisplatin combination, at 5 µM)?
Answer: 63.8%

Question: What about the inhibition ([12]; BGB combination, concentration series, at 5 µM) of the same compound?
Answer: 15.3%

Question: And the inhibition ([12]; at 0.5 µM)?
Answer: -6.49% (inactive)

Question: What about the inhibition ([12]; cisplatin combination, concentration series, at 5 µM) of the same compound?
Answer: 19.1%

Question: And the inhibition ([13]; at 0.5 µM)?
Answer: 5.8% (inactive)

Question: And the inhibition ([13]; measured here: combo with BGB IC20, at 0.5 µM)?
Answer: 5.26%

Question: And the inhibition ([13]; measured here: combo with cisplatin IC20, at 0.5 µM)?
Answer: 9.36%

Question: What about the inhibition ([14]; at 0.5 µM) of the same compound?
Answer: -11.2% (inactive)

Question: And the inhibition ([14]; cisplatin combination, at 0.5 µM)?
Answer: -3.81%

Question: And the inhibition ([14]; cisplatin combination, at 5 µM)?
Answer: -140%

Question: What about the inhibition ([14]; measured here: BGB IC40 combination 0.05 uM, at 0.05 µM) of the same compound?
Answer: -28.5%

Question: What about the inhibition ([14]; single agent, at 5 µM) of the same compound?
Answer: -22.2%

Question: What about the inhibition ([15]; at 0.5 µM) of the same compound?
Answer: -16.6% (inactive)

Question: And the inhibition ([15]; cisplatin combo, at 5 µM)?
Answer: -19.4%

Question: What about the inhibition ([15]; measured here: BGB IC40 combination, at 0.05 µM) of the same compound?
Answer: -9.5%

Question: And the inhibition [15, 21]?
Answer: -38.3%

Question: And the inhibition ([15]; single agent, at 5 µM)?
Answer: -10.4%

Question: And the inhibition ([16]; at 0.5 µM)?
Answer: 11.6% (inactive)

Question: What about the inhibition [16, 19] of the same compound?
Answer: -1.76%

Question: What about the inhibition [16, 20] of the same compound?
Answer: 17%

Question: And the inhibition ([16]; single agent, at 0.05 µM)?
Answer: -15.4%

Question: What about the inhibition ([16]; single agent, at 5 µM) of the same compound?
Answer: 55%

Question: For `CC=CCC(C)C(O)C1C(=O)NC(CC)C(=O)N(C)CC(=O)N(C)C(CC(C)C)C(=O)NC(C(C)C)C(=O)N(C)C(CC(C)C)C(=O)NC(C)C(=O)NC(C)C(=O)N(C)C(CC(C)C)C(=O)N(C)C(CC(C)C)C(=O)N(C)C(C(C)C)C(=O)N1C` (stereo unspecified), which fold change ([17]; stronger effect = lower value, cell number ratio, induced over uninduced) is on record?
Answer: 1.07 (inactive) and 0.992 (inactive)

Question: And the fold change ([17]; measured here: relative caspase fold change +Dox/-Dox)?
Answer: 0.343 and 1.41
